Results from PubChem BioAssay AID1626 (SRMLSC, 2009).
Hit rate of the full screen: of about 220,000 compounds, about 2,000 (0.91%) were called active. Not shown: some 2% with an inconclusive outcome. Cut-off read from the data, not from the text of the source: inconclusive = inhibition above about 80% without an active follow-up result; inactive = below that; test concentration not stated here. The list is a sample of the results. Measured potencies and affinities stand elsewhere.

Experiment: M. tuberculosis H37Rv growth inhibitors, H37Rv strain (AID 1626);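 note: bacteria incubated seven days before Alamar blue readout; 0% = bacteria only wells and 100% = bacteria with antibiotic wells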
Settings: hits give high values, concentration not given here

Q: Which inhibition does the source give for `Cc1ccc2oc(=O)c(/C=C(\O)c3sc(C)nc3C)nc2c1` here?
A: -8.77% (inactive)

Q: For `C/C(O)=C\c1nc2ccccc2oc1=O`, which inhibition is on record?
A: 75.9% (inactive)

Q: With `Cc1ccc(/C(O)=C/c2nc3cc(C)ccc3oc2=O)cc1` as the molecule, how does the inhibition read?
A: 16.9% (inactive)

Q: For `O=c1oc2cc([N+](=O)[O-])ccc2nc1/C=C(\O)c1cccc(Br)c1`, which inhibition is on record?
A: -3.89% (inactive)

Q: With `O=c1oc2cc([N+](=O)[O-])ccc2nc1/C=C(O)/C=C/c1ccccc1` as the molecule, how does the inhibition read?
A: -2.36% (inactive)

Q: With `Cc1ccc2oc(=O)c(/C=C(\O)c3cccs3)nc2c1` as the molecule, how does the inhibition read?
A: -2.1% (inactive)

Q: With `Cc1ccc2oc(=O)c(/C=C(\O)c3ccccc3)nc2c1` as the molecule, how does the inhibition read?
A: -10.4% (inactive)

Q: With `O=c1oc2ccccc2nc1/C=C(O)/C=C/c1ccc(F)cc1` as the molecule, how does the inhibition read?
A: 63.9% (inactive)

Q: Which inhibition does the source give for `C=CCc1cc(OC)ccc1OCCOCCN1CCc2ccccc2C1` here?
A: 6.94% (inactive)

Q: Which inhibition does the source give for `COc1cccc(CNc2ccc(F)c(Cl)c2)c1` here?
A: 12.1% (inactive)

Q: Which inhibition does the source give for `OCCC1CN(Cc2cccnc2)CCN1CCc1ccccc1` (centres undefined) here?
A: -0.305% (inactive)

Q: With `COc1ccc(-c2c[n+](CC(=O)N3c4ccccc4Sc4ccccc43)c3n2CCC3)cc1` as the molecule, how does the inhibition read?
A: 78.6% (inactive)

Q: With `O=C(C[n+]1cc(-c2ccccc2)n2c1CCCCC2)c1ccc(Cl)cc1` as the molecule, how does the inhibition read?
A: 18.6% (inactive)

Q: For `O=C(C[n+]1cc(-c2ccc(Cl)cc2)n2c1CCCCC2)c1ccccc1`, which inhibition is on record?
A: -4.68% (inactive)

Q: For `Cc1ccc(-c2c[n+](CC(=O)c3cccs3)c3n2CCC3)cc1`, which inhibition is on record?
A: 18.1% (inactive)

Q: With `O=C(C[n+]1cc(-c2ccccc2)n2c1CCC2)OCc1ccccc1` as the molecule, how does the inhibition read?
A: -7.15% (inactive)

Q: Which inhibition does the source give for `O=C(C[n+]1cc(-c2ccc(F)cc2)n2c1CCC2)c1cccs1` here?
A: 0.03% (inactive)

Q: With `O=C(C[n+]1cc(-c2ccc(F)cc2)n2c1CCC2)OCc1ccccc1` as the molecule, how does the inhibition read?
A: -9.6% (inactive)

Q: With `O=C(C[n+]1cc(-c2ccccc2)n2c1CCC2)c1cccs1` as the molecule, how does the inhibition read?
A: -2.31% (inactive)

Q: For `O=C1CC(SCCc2nc3ccccc3[nH]2)C(=O)N1c1ccc(F)cc1` (centres undefined), which inhibition is on record?
A: -1% (inactive)

Q: Which inhibition does the source give for `CS(=O)(=O)N(CC(=O)NC1CCCC1)Cc1ccc(Cl)cc1` here?
A: -2.78% (inactive)

Q: Which inhibition does the source give for `Cc1nc(Cl)c(C(=O)NC(C)(C)C)c(C)c1Cl` here?
A: -4.14% (inactive)

Q: For `COc1ccc(N2C(=O)CCC(C(=O)NCc3ccccn3)C2c2ccc(OC)c(OC)c2)cc1` (centres undefined), which inhibition is on record?
A: -14.1% (inactive)

Q: For `CC(=O)N1CCN(c2ccc([N+](=O)[O-])cc2C=C2C(=O)NC(=O)NC2=O)CC1`, which inhibition is on record?
A: 7.44% (inactive)

Q: With `CSc1nc2ccccc2n1CC(=O)Nc1ccccc1` as the molecule, how does the inhibition read?
A: -4.24% (inactive)

Q: Which inhibition does the source give for `Cc1[nH]c2ccc(C(=O)OCCN(C)C)cc2c1C` here?
A: -4.75% (inactive)

Q: With `O=C(C[n+]1cc(-c2ccc(Cl)c(Cl)c2)n2c1CCC2)c1cccs1` as the molecule, how does the inhibition read?
A: 3.68% (inactive)

Q: With `O=C(C[n+]1cc(-c2ccc(Cl)c(Cl)c2)n2c1CCC2)OCc1ccccc1` as the molecule, how does the inhibition read?
A: 4.51% (inactive)

Q: With `CCOCCCNCc1ccc(OC)cc1` as the molecule, how does the inhibition read?
A: -2.12% (inactive)

Q: With `N#Cc1nc(-c2ccccc2F)oc1NCCc1ccccn1` as the molecule, how does the inhibition read?
A: 4.27% (inactive)

Q: For `Cc1cc(C)cc(NC(=O)Nc2ccc3c(c2)N(C)C(=O)CS3)c1`, which inhibition is on record?
A: 1.91% (inactive)

Q: With `CCC1CCC/C1=N\NC(=O)c1cc(C)[nH]n1` (centres undefined) as the molecule, how does the inhibition read?
A: -7.04% (inactive)

Q: For `CC(C)(C)C(=O)COc1ccccc1[N+](=O)[O-]`, which inhibition is on record?
A: 0.09% (inactive)

Q: With `NNC(=O)COc1ccccc1[N+](=O)[O-]` as the molecule, how does the inhibition read?
A: -1.65% (inactive)

Q: For `CC(C)(Oc1ccc(Cl)cc1)C(=O)N/N=C/c1cn[nH]c1-c1ccccc1`, which inhibition is on record?
A: -0.17% (inactive)

Q: With `CC1CCC2(CC1)OCC1(CCC3(COC4(CCC(C)CC4)OC3)C1=O)CO2` (centres undefined) as the molecule, how does the inhibition read?
A: -1.15% (inactive)

Q: For `CCOC(=O)CNC(=O)CNC(=O)c1ccc(OC)cc1`, which inhibition is on record?
A: -5.13% (inactive)

Q: For `CCCCOc1ccc(C(=O)NCC(=O)NCC(=O)OCC)cc1`, which inhibition is on record?
A: 5.43% (inactive)

Q: With `Cc1ccc(S(=O)(=O)N(C)C)cc1-n1c(SCC(=O)Nc2ccccc2)nc2ccccc2c1=O` as the molecule, how does the inhibition read?
A: 1.63% (inactive)

Q: For `Cc1nnc(Sc2cc(NCCCO)c([N+](=O)[O-])c3nonc23)s1`, which inhibition is on record?
A: -2.43% (inactive)

Q: With `Cc1nnc(Sc2cc(NCCO)c([N+](=O)[O-])c3nonc23)s1` as the molecule, how does the inhibition read?
A: -7.45% (inactive)

Q: With `Cn1ccnc1Sc1cc(NCCCO)c([N+](=O)[O-])c2nonc12` as the molecule, how does the inhibition read?
A: 2.79% (inactive)

Q: With `CCOC(=O)N1CCN(c2cc(NCCO)c([N+](=O)[O-])c3nonc23)CC1` as the molecule, how does the inhibition read?
A: -2.1% (inactive)

Q: With `COC(=O)CNC(=O)COC(=O)/C=C/c1ccccc1[N+](=O)[O-]` as the molecule, how does the inhibition read?
A: 3.19% (inactive)

Q: Which inhibition does the source give for `Cc1ccc(S(=O)(=O)NCCc2nnc3ccc(NCCCOC(C)C)nn23)cc1` here?
A: 0.94% (inactive)

Q: Which inhibition does the source give for `CC1(c2ccc([N+](=O)[O-])cc2)CC(C)(C)N(C(=O)c2ccccc2)c2ccccc21` (centres undefined) here?
A: 6.73% (inactive)

Q: Which inhibition does the source give for `CC1(c2cc([N+](=O)[O-])cc([N+](=O)[O-])c2)CC(C)(C)N(C(=O)c2ccccc2)c2ccccc21` (centres undefined) here?
A: 2.82% (inactive)

Q: For `CC(=O)C1=C(O)C(=O)N(Cc2ccco2)C1c1ccc2c(c1)OCO2` (centres undefined), which inhibition is on record?
A: -9.04% (inactive)

Q: With `CC(C)NC(=O)C(=O)NCCc1ccc(Cl)cc1` as the molecule, how does the inhibition read?
A: -1.47% (inactive)

Q: Which inhibition does the source give for `CCOC(=O)c1c(C)[nH]c(NC(=O)Nc2c(C)n(C)n(-c3ccccc3)c2=O)c1C` here?
A: -2.03% (inactive)

Q: With `COc1ccc(O)c2c(=O)c3c(OC)cc4c(c3oc12)C1C=COC1O4` (centres undefined) as the molecule, how does the inhibition read?
A: -3.61% (inactive)

Q: Which inhibition does the source give for `Cn1cc(CN2CCCC(C(=O)c3ccc(-c4ccccc4)cc3)C2)cn1` (centres undefined) here?
A: -1.15% (inactive)

Q: For `CSc1ccccc1C(=O)C1CCCN(Cc2cnn(-c3ccccc3)c2)C1` (centres undefined), which inhibition is on record?
A: 0.775% (inactive)

Q: With `Cc1ccc(NC(=O)/C=C\C(=O)NCC(=O)O)cc1` as the molecule, how does the inhibition read?
A: -2.38% (inactive)

Q: Which inhibition does the source give for `COC(=O)C1=C(C(=O)OC)[C@@H]2Nc3ccccc3[C@@]23C[C@@H](C(=O)OC)N(C(=O)c2ccco2)C3=N1` here?
A: -1.72% (inactive)

Q: With `O=C(NCc1cn(-c2ccccc2)nc1-c1ccccc1)c1ccc([N+](=O)[O-])cc1` as the molecule, how does the inhibition read?
A: -4% (inactive)

Q: With `Cc1ccc(C(=O)NCc2ccco2)cc1[N+](=O)[O-]` as the molecule, how does the inhibition read?
A: 0.79% (inactive)

Q: Which inhibition does the source give for `O=C(NCc1cn(-c2ccccc2)nc1-c1ccccc1)c1cccc([N+](=O)[O-])c1` here?
A: 10.1% (inactive)

Q: For `O=C(NCc1ccco1)c1cc([N+](=O)[O-])ccc1Cl`, which inhibition is on record?
A: -6.78% (inactive)
